# Measured values taken from ChEMBL document CHEMBL4513216, “Probing the Open Global Health Chemical Diversity Library for Multistage-Active Starting Points for Next-Generation Antimalarials” (ACS Infect Dis, 2020).
# The whole screen tested about 68,000 compounds, of which about 2,700 (4%) showed an effect of 50% or more. For the sample, strong results were picked, then their nearest neighbours and some compounds at random.
# Test system: Plasmodium berghei
# Assay: Screen against P. berghei liver stage (PbLuc), transformed with Luciferase, at 2uM
# Format: functional, HepG2
# Settings: tested at 2 uM
row,Compound,INHIBITION
1,CCSCC(C)NCc1nc(-c2cccnc2)no1 (centres undefined),-15.07%
2,Cn1ccnc1CN(Cc1ccccn1)Cc1ccccc1Cl,-8.33%
3,NCC1CCC2(CCN(C(=O)c3ccccn3)CC2)CO1 (centres undefined),-5.44%
4,Cc1nnc(N2CCOC(Cn3cccn3)C2)c(C#N)c1C (centres undefined),8.7%
5,c1cn2c(n1)CN(C1CCOCC1)CC(CN1CCCC1)C2 (centres undefined),29.95%
6,c1coc(CN2CCCC3(COCCN(Cc4c[nH]nn4)C3)C2)c1 (centres undefined),-10.66%
7,CC(C)Nc1nc2c(c(N(C)C)n1)CCN(Cc1nccn1C)CC2,28.11%
8,Cc1cnc(C2(C)CCN(Cc3cscn3)CC2)s1,50.32%
9,O=C(Nc1ccc2c(c1)OCO2)N1CCN(CCc2ccccc2)CC1,20.76%
10,O=S1(=O)COCCN1Cc1ccc(Cl)c(F)c1,51.45%
11,COCCC1COC2(CCN(C(=O)C3CCC3)CC2)C1 (centres undefined),-18.7%
12,CSc1nccc(N2CCC3(CCCN(CCc4ccccc4)C3)C2)n1 (centres undefined),-31.44%
13,O=C(c1cnc(-c2cnccn2)s1)N1CCCC(n2cccn2)C1 (centres undefined),35.65%
14,Cc1nc(C)n(CC2CCCN2CCCOc2ccc(F)cc2)n1 (centres undefined),-8.1%
15,CNC(=O)c1cccnc1N1CCN(Cc2ccccc2)C(CCO)C1 (centres undefined),-4.52%
16,CCc1ccc(C2CC(=O)Nc3cc(NS(C)(=O)=O)ccc32)o1 (centres undefined),-24.85%
17,Cc1cccc(-n2ncc3c2CCCC3NCC(C)(C)CO)c1C (centres undefined),45.82%
18,Cc1cc(C)nc(N2CCC(Cn3cc(C(N)=O)cn3)CC2)n1,0.93%
19,CCCN1C[C@@H]2CC[C@H]1CN(Cc1cccc(-n3cccn3)c1)C2,-15.64%
20,Cc1csc(NC(=O)CN2CCc3c(nc(C4CC4)n3C)C2)n1,-1.02%
21,CCN1C[C@@H]2C[C@H](C(=O)Nc3ccccc3)[C@H](C1)O2,37.65%
22,Cc1ccc(CNC(=O)Nc2nccs2)cn1,-11.83%
23,COCCN1C[C@@H]2CCCO[C@@H]2[C@H](N(C)Cc2ccco2)C1,45.82%
24,CC(C)c1nnc2n1CCN(C(=O)c1ccc3c(c1)CCC3)C2,9.17%
25,CSc1ncc(CNC(C)c2cnn(-c3ccc(F)cc3F)c2C)cn1 (centres undefined),-20.35%

row,Compound,INHIBITION
1,O=C(CN1C[C@@H]2CC[C@H]1CN(Cc1ccccn1)C2)NCc1cccs1,52.98%
2,CS(=O)(=O)N1CCC2(CC1)CC(NCc1ccco1)c1ccccc12 (centres undefined),-9.53%
3,COCCS(=O)(=O)NCC(C)c1cccc(C)c1 (centres undefined),72.49%
4,Cc1nn(C)c(N2CCOCC2)c1CNCc1ccc(CO)c(F)c1,63.05%
5,Cc1ccccc1[C@@H]1CN(Cc2ccc(C(F)(F)F)nc2)C[C@H]1C(=O)O,67.28%
6,Cc1cc(C(=O)N2CCC3(CCNCC3)CC2)c2cccc(C)c2n1,-26.08%
7,C=c1ccoc1=C1NN=C(CNCC2CCCN2c2cccnn2)O1 (centres undefined),-10.6%
8,CCOC(=O)CC(C)Nc1nc(C(C)(C)C)nc2c1cnn2C (centres undefined),-70.6%
9,COC(=O)c1ccc(/C=C/c2ncc(C(=O)O)s2)cc1,-39.34%
10,Cc1nc(CC(C)C)cc(C(=O)N2C[C@@H](N(C)C)[C@H](C(C)C)C2)n1,0.55%
11,Cc1cc(C(=O)N2CCN(CC(O)Cn3cccn3)CC2)c(C)o1 (centres undefined),12.62%
12,Cc1ccccc1C(=O)Nc1ccc(OC2CCN(C)CC2)cc1,37.87%
13,O=C(Cn1ccc2cc(Br)ccc21)NCc1ccc(C(=O)O)cc1,18.15%
14,CC(C)N1CCOC(Cc2nn3c(Cc4ccccc4)nnc3s2)C1 (centres undefined),20.29%
15,Cn1nc(CN2CCOCC2)c2c1CN(Cc1ccsc1)C2,57.85%
16,O=C(Cc1ccc(CO)cc1)N1CCN(CC2CC2)[C@@H]2CS(=O)(=O)C[C@@H]21,63.46%
17,CCN(CC)S(=O)(=O)N1CCC(c2nccn2Cc2ccccn2)CC1,-28.42%
18,Cc1cccc(CN2CCC3(CCCN(C(=O)CN(C)C)C3)C2=O)n1 (centres undefined),28.95%
19,O=C(c1ccccn1)N1CCCC(c2ncncc2-c2ccncc2)C1 (centres undefined),39.9%
20,Cc1noc(C(C)C)c1C(=O)NCCN1CCOCC1,32.63%
21,O=C(c1ccc[nH]1)N1CCc2onc(COc3cccnc3)c2C1,-39.67%
22,CC(C)c1nn(C)c(N(C)C)c1CNC1CCN(CC2CC2)CC1,10.61%
23,CCC(C)c1noc(C2CCN(C(=O)c3cccs3)CC2)n1 (centres undefined),-50.86%
24,CN(Cc1cccc(F)c1)C(=O)CN1CCOC(Cn2cccn2)C1 (centres undefined),20.28%
25,CCN1CCC(CNC(=O)C(c2ccccc2F)N(C)C)(N(C)C)CC1 (centres undefined),46.58%

row,Compound,INHIBITION
1,NC(=O)C1(CNCc2csc(-c3cccs3)n2)CCOCC1,36.28%
2,Cc1ccc(C(CNCc2ccncc2)N2CCOCC2)s1 (centres undefined),-27.89%
3,CC1CCc2nc(O)c(C(=O)NCc3ccncc3)cc2C1 (centres undefined),1.06%
4,CCc1nc2n(n1)CC(NCc1cn(C)nc1-c1cccnc1)CC2 (centres undefined),54.29%
5,COc1ccc(C(=O)C2CCCN(c3nccc(N)n3)C2)c(C)c1 (centres undefined),22.5%
6,CC(CS(C)(=O)=O)NCc1cc(Cl)ccc1F (centres undefined),50.53%
7,CC(c1ccc(S(N)(=O)=O)cc1)N(C)C(=O)c1ccccc1I (centres undefined),-28.49%
8,Cc1nnc(C2CCN(C(=O)c3ccsc3)CC2)s1,7.68%
9,Cc1cnc(C(=O)NCC2CCOc3ccccc3C2)cn1 (centres undefined),10.05%
10,COCCCNC(=O)CN(C)C(C)c1nc(C(C)C)no1 (centres undefined),60.79%
11,COC(=O)[C@H]1CN(C(C)=O)CCN1C(C)=O,56.21%
12,CC(C)c1cc(=O)[nH]c(-n2nc(C3CC3)cc2N)n1,16.98%
13,NC(=O)c1ccc(NC2CCOC3(CCCC3)C2)nn1 (centres undefined),-0.45%
14,COCC(NC(=O)c1ccoc1C)c1cccc(C(F)(F)F)c1 (centres undefined),74.22%
15,Cc1cc(C(=O)N2CCCC(O)(CN3CCCC3)C2)ccc1Cl (centres undefined),19.36%
16,CC(Cn1cccn1)NCc1nc(-c2cccnc2)no1 (centres undefined),-15.36%
17,Cc1ccc(C(=O)NCC(O)c2cccc(F)c2)c(=O)[nH]1 (centres undefined),-7.13%
18,COc1ccc(Cl)cc1CC(=O)NS(=O)(=O)c1ccc(C(N)=O)cc1,58.96%
19,O=C(NCCCOCC1CC1)Nc1cccnc1N1CCOCC1,61.57%
20,CCSc1cc(C(=O)NCc2ccc(C(=O)NC)cc2)ccn1,19.48%
21,CCCn1nc(C)c(CNC(=O)c2snnc2C)c1C,32.26%
22,Cc1ccc([C@@]2(O)CC[C@@H]3CN(S(=O)(=O)c4cn(C)nc4C)C[C@@H]32)cc1,55.74%
23,CC(Cn1cccn1)NC(=O)NCc1cccnc1OC1CCCC1 (centres undefined),39.32%
24,CC1c2ccc(F)cc2CCN1C(=O)c1[nH]c(=O)[nH]c(=O)c1N (centres undefined),-36.67%
25,CNC(=O)c1sccc1N(C)S(=O)(=O)c1ccc(Cl)cc1,1.37%

row,Compound,INHIBITION
1,CN(Cc1cnc(N)nc1)C(=O)C1CC(=O)N(Cc2ccncc2)C1 (centres undefined),59.8%
2,COc1ccc(CC(=O)N2CCCC(n3nc(C)cc3C)C2)cc1F (centres undefined),6.3%
3,O=C(c1ccc(S(=O)(=O)NCCc2ccccn2)cc1)N1CCCC1,29.41%
4,Cn1ccnc1CN1CCC(CNS(=O)(=O)c2cccnc2)C1 (centres undefined),-43.75%
5,COc1ccnc(N2CCN(C(=O)Cc3ccc(C)s3)CC2)n1,-9.9%
6,CCCSCC(=O)N1CCC2(CC1)CC(c1ccccc1)CN(C)C2 (centres undefined),33.16%
7,OCCc1cc(CC2(NCc3ccncc3)COC2)no1,24.64%
8,COCC1(C(=O)N[C@H]2CN(c3noc(C)n3)C[C@@H]2C2CC2)CCC1,21.28%
9,CCn1c(C)nnc1SCCNC(=O)c1cnc(N(C)C)nc1C,-41.73%
10,O=C(NCCN1CCOCC1)C1=NOC2(CCN(Cc3nccs3)C2)C1 (centres undefined),50.9%
11,OCCN1CCN(Cc2coc(-c3cccc(F)c3)n2)CC1,45.83%
12,CCO[C@@H]1CCN(C(=O)c2ccnnc2)[C@@H]1Cc1cnn(C)c1,18.15%
13,c1ccc(C2CCN(c3ncnc4c3CCNC4)CC2)cc1,-3.14%
14,COCCC(=O)N1CC[C@@H](N(C)C)[C@@H]1Cc1ccccc1,2.71%
15,COCC(=O)N1CC(=O)c2sc(Nc3ccc(F)cc3F)nc2C1,-0.83%
16,COc1ccc(NC(=O)c2nc3ccccc3n(C)c2=O)cc1OC,9.85%
17,COc1ccc2c(c1)CN(Cc1ccco1)C(=O)CCN2CC(C)(C)O,-35.52%
18,Cc1cc(C)n(C2CN(CC(O)c3ccc(F)cc3)C2)n1 (centres undefined),-26.11%
19,N#Cc1ccccc1N1CCCN(C(=O)CCc2cccs2)CC1,16.08%
20,COc1ccc(OC)c(-c2nc(CN(C)Cc3nncn3C)c(C)o2)c1,-5.6%
21,CCN1CCN(C)C(=O)C12CCN(Cc1ccsc1)CC2,39.18%
22,COc1ccc(F)c(CN2CCC(c3cc(O)nc(C)n3)C2)c1 (centres undefined),25.87%
23,CCCNC(=O)N1CCN(Cc2cc(C)no2)CC1,26.4%
24,O=S1(=O)NC(C2CCN(Cc3ccccn3)CC2)Nc2ccccc21 (centres undefined),30.31%
